Vaccinia mCherry: inhibitors of vaccinia virus infection (mCherry reporter signal) | Vaccinia virus mCherry reporter infection, fluorescence | Potency, µM (titrated, usually from 36.5 µM), for inactives: at the highest dose activity change, negative = inhibition, usual class: inhibitors | 310,000 compounds, 0.63% hits | AID 720579; calls by dose curve; tested in A549 cells; further: potency means the concentration at half of the fitted maximal effect; nearly all actives have a fitted effect of over 35% in size
FMDV inh: antivirals against foot and mouth disease virus | FMDV antiviral cell-based qHTS | Potency, µM (series often up to 57.9 µM), inactives show at the top dose activity change, negative = inhibition, most hits filed as inhibitors | 410,000 compounds, 1.2% hits | AID 1159524; calls by dose curve; tested in HEK293T cells; further: read-out not given here; potency means the concentration at half of the fitted maximal effect; nearly all actives have a fitted effect of over 45% in size
HCV inh: inhibitors of hepatitis C virus infection. 340,000 compounds, 3.4% hits. Huh7.5.1 HCVcc-Cre infection, luciferase reporter, 44 h. AID 651820. Potency, µM (doses to about 41.8 µM), for inactives: at the top dose activity change, negative = inhibition, most hits filed as inhibitors; further: potency means the concentration at half of the fitted maximal effect
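Cells (1,000/well) were plated 4 h before compound, then infected with HCVcc-Cre virus (~0.5 moi). After 44 h further culture, infection was read as luciferase luminescence following a 15 min substrate incubation at room temperature.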
HCMV antiviral: inhibitors of human cytomegalovirus. HFF cells, HCMV-luciferase reporter, 72 h; stronger effect = lower value. activity change, negative = inhibition, % at 57.5 µM. 410,000 compounds, 4.5% hits; in the data active means activity change below about -60%; inconclusive means no clear call, values can overlap the other calls; inactive means above about -39%
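Inhibition of viral replication was scored as loss of reporter luminescence in HFFs infected with HCMV-luciferase (MOI 1 PFU/cell) for 72 h; compounds tested at 2 doses, normalized to buffer and Salinomycin controls.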
Sm TGR block: blocks Schistosoma mansoni thioredoxin glutathione reductase | Q962Y6 | purified TGR, DTNB reduction, TNB absorbance 405 nm | Potency, µM (top dose mostly 114 µM), for the others: top-dose activity change, negative = inhibition, usual class: inhibitors | 360,000 compounds, 3% hits; further: potency means the concentration at half of the fitted maximal effect; nearly all actives have a fitted effect of over 60% in size
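TGR 20 nM + NADPH 100 uM (dispensed conc.), cpd preinc 15 min RT; start with NADPH (500 uM addition) then DTNB (15 mM addition). Kinetic TNB absorbance, 405 nm filter. Four-parameter Hill fit across titration.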
VACV Venus inh: inhibitors of vaccinia virus (Venus reporter); Vaccinia virus Venus reporter expression, fluorescence; Potency, µM (top dose mostly 36.5 µM), for inactives: at the top dose activity change, negative = inhibition, actives largely listed as inhibitors; 330,000 compounds, 0.46% hits; calls by dose curve; tested in A549 cells; further: potency means the concentration at half of the fitted maximal effect; nearly all actives have a fitted effect of over 30% in size
* marks the source's active call; other numbers are inactive results; i = inactive; ? = inconclusive; . = not tested or not shown; ! = repeats disagree; [ ] = dose if it differs, or a comment. Rows were chosen to be rich in hits. Some 9.3% of all compounds tested hit in one or more screens of this group. Unless noted, the call rests on the fitted dose curve; in most records, active means well fitted curve in the direction sought with a large enough effect; inconclusive means small, poorly fitted or top-dose-only effect, or another doubt; inactive means no such curve, though single readings can be large; an effect the other way counts as inactive or inconclusive. On the % scale 0 is the no-effect control and ±100 the full control effect.

SMILES	Vaccinia mCherry	FMDV inh	HCV inh	HCMV antiviral	Sm TGR block	VACV Venus inh
Cc1ccc(/C(=N\O)c2oc3c(C)c4oc(=O)cc(C)c4cc3c2C)cc1	?	?	5.62µM*	-2.0	-18.0%	?
Cc1c(Cl)cccc1NC(=S)NCc1cccs1	.	17.9%	?	-79.7*	-22.6%	.
CCn1c(SCc2nc3scc(-c4ccccc4)c3c(=O)[nH]2)nnc1-c1cccs1	-13.4%	?	?	-25.4	-10.1%	-25.3%
O=C(O)c1cc(N/N=C/c2ccc(N3CCOCC3)cc2)ccc1Cl	.	14.1µM*	28.6%	113.5	?	.
CCc1cccc(C)c1NC(=O)c1cccc(C(=O)Nc2c(C)cccc2CC)c1	-1.8%	-14.9%	.	-15.6	1.1%	1.3%
Cc1ccc(S(=O)(=O)N2CCOCC2)cc1NC(=O)COc1ccc(C(=O)c2ccccc2)cc1	.	20µM*	10µM*	20.6	1.2%	.
COc1cnc(-c2ccccc2)nc1Sc1ccccc1	-7.1%	-5.6%	12.6µM*	16.5	-6.7%	0.9%
CC(=O)Oc1ccc(-c2csc(Nc3cccnc3)n2)cc1	-10.3%	15.1%	?	-102.4*	8.3%	-8.0%
CC1(C)C2CC[C@]3(C)C(CC=C4[C@@H]5C[C@@](C)(CO)[C@@H](O)C[C@]56C[C@@H](OC6=O)[C@]43C)[C@@]2(C)CC[C@@H]1O (some centres not stated)	0.0%	-15.9%	1.26µM*	25.9	.	-2.1%
COc1ccc(Cl)cc1NC(=O)CN(C)C(=O)Cn1[nH]c(=O)c2ccccc2c1=O	.	-16.0%	-23.4%	32.2	-17.5%	.
O=C(Nc1ccc(F)c([N+](=O)[O-])c1)c1cccs1	.	-18.1%	-17.7%	-28.7	6.9%	.
CSc1nc(N2CCN(c3ccccc3Cl)CC2)c2ccccc2n1	-7.0%	?	?	?	4.4%	-2.6%
O=C(C[n+]1ccc(-c2cc(C(=O)Nc3cccc(C(F)(F)F)c3)c3ccccc3n2)cc1)c1cccc([N+](=O)[O-])c1	-25.9%	?	12.6µM*	-66.3*	44.7µM*	1.9%
CCN(CC)c1ccc(C=C2C(=O)NC(=S)NC2=O)cc1	.	22.4µM*	?	-28.6	15.8µM*	.
Cc1ccc(S(=O)(=O)N2CCC(C)CC2)cc1C(=O)NCCN1CCOCC1	-16.4%	-3.6%	6.7%	-0.6	-23.3%	-16.3%
CC(C)OCCCNC1=C(Cl)C(=O)c2ccccc2C1=O	-12.5%	23.6%	-4.2%	?	20.9%	-4.0%
COC(=O)c1ccccc1S(=O)(=O)N1CCC(C(=O)OC(C)C(=O)Nc2ccc(NC(C)=O)cc2)CC1 (configuration not stated)	-14.4%	-18.4%	22.0%	?	-3.4%	-9.6%
COCCn1c(=O)c(-c2ccc(Cl)cc2)nc2cnc(OCc3ccccc3)nc21	.	-10.9%	.	.	.	.
O=C(c1cnccn1)N1CCC[C@@]2(CCN(c3ncccn3)C2)C1	.	-12.8%	.	.	.	.
Cc1ccc(Cl)cc1NS(=O)(=O)c1cc2c3c(c1)CC(=O)N3CCC2	-16.9%	27.4%	.	-32.4	7.0%	-9.8%
CN(CC(=O)Nc1ccc(Cl)cc1)C(=O)c1cccc(S(=O)(=O)N2CCN(Cc3ccccc3)CC2)c1	-13.4%	22.4µM*	11.2µM*	-72.8*	-6.3%	-23.8%
O=[N+]([O-])c1ccc(Sc2nnnn2-c2ccccc2)c(Cl)c1	.	?	-26.9%	-73.1*	?	.
O=C1OC(c2ccccc2)=N/C1=C\C=C\c1ccco1	i	-7.0%	-8.3%	-10.1	?	-6.7%
OCC[C@@H]1C[C@H](O)[C@@H](O)[C@@]2(Cc3ccccc3O2)O1	i	-7.2%	6.3%	46.8	-0.6%	-10.1%
CC12COC3(C(N)=O)CC1CCC32C (configuration not stated)	.	-28.4%	4.2%	-2.6	-14.4%	.
SMILES	Vaccinia mCherry	FMDV inh	HCV inh	HCMV antiviral	Sm TGR block	VACV Venus inh
CN(C)S(=O)(=O)N1CCC(Oc2ccc(C(=O)NCC(C)(C)CO)cc2)CC1	-15.6%	3.6%	18.3%	-63.7*	4.5%	-11.5%
COc1ccc(-c2n[nH]c(C(F)(F)F)c2-c2cc3ccccc3o2)c(O)c1	?	?	11.2µM*	-3.5	4.7%	?
Cc1ccc(S(=O)(=O)N2CCOCC2)cc1C(=O)OC(C)C(=O)c1ccccc1 (configuration not stated)	?	-18.1%	3.55µM*	-38.7	5.2%	-16.3%
CC[n+]1ccccc1/C=C1\Sc2ccc(C)cc2N1C	.	?	6.31µM*	-97.3*	-16.9%	.
Cc1ccc(C(=O)C(NC(=O)c2ccco2)Nc2sc3c(c2C(N)=O)CCCC3)cc1 (configuration not stated)	.	.	-3.1%	.	28.2µM*	.
Cc1nn(-c2ccccc2)c(N2CCCC2)c1/C=N/NC(=S)Nc1ccccc1F	i	12.8%	?	-61.3*	-2.4%	-9.5%
Cc1ccc(NC(=O)COC(=O)c2ccccc2-c2nc3ccccc3s2)c(C)c1	.	-24.4%	-15.7%	-67.6*	-4.0%	.
CC(NC(=S)NCCCN1CCOCC1)C12CC3CC(CC(C3)C1)C2 (configuration not stated)	?	-14.1%	-2.4%	?	-14.1%	-20.8%
CC(=O)C1=C(O)C(=O)N(CCN2CCOCC2)C1c1ccccc1 (configuration not stated)	i	.	4.9%	20.8	31.6µM*	-14.4%
C[C@H](CO)N1C[C@H](C)[C@@H](CN(C)CC2CCCCC2)Oc2c(NS(=O)(=O)c3cn(C)cn3)cccc2C1=O	i	123.9%	0.0%	-8.0	.	-8.1%
Cc1cc(O)c(C2(C(F)(F)F)NCCNC2=O)cc1C (configuration not stated)	.	?	18.3%	-34.9	1.8%	.
Cc1ncc(CN2CCCC(C(=O)Nc3ccc(-c4cccc(F)c4)cc3)C2)n1C (configuration not stated)	?	?	3.55µM*	-28.6	-0.4%	-23.4%
CCOC(=O)c1c(SC)n(-c2ccccc2)c(=S)n(-c2ccccc2)c1=O	-2.9%	-14.3%	19.9%	0.7	0.2%	-2.2%
CCc1noc(C)c1C(=O)Nc1nc(-c2cccs2)cs1	i	-13.7%	-12.3%	-11.3	2.7%	-7.3%
COc1ccc(C(=O)N/N=C/c2ccc(N3CCOCC3)s2)cc1OC	.	-17.5%	7.5%	-5.9	-29.4%	.
CCCCc1ccc(Nc2ncnc3nc[nH]c23)cc1	10µM*	19.3%	5.6%	25.1	-14.8%	-29.0%
COc1cc2c(c(OC)c1OC)-c1ccc(SC)c(=O)cc1C(NC=O)CC2 (configuration not stated)	?	-8.4%	-40.2%	-97.5*	.	?
COc1cc(CNc2ccc(S(N)(=O)=O)cc2)ccc1OCc1ccccc1F	.	1.5%	11.2µM*	?	.	.

Screening results deposited in PubChem BioAssay by National Center for Advancing Translational Sciences (NCATS).
